The source made the active and inactive calls. The calls were made as follows: active = hit-call score of the fitted dose curve at least 0.9, where 1 is the maximum; inactive = score below 0.9.
How the values were obtained:
[1] = read-out: Monokine induced gamma interferon (MIG), CXCL9 (gene 4283); assay: BSK_hDFCGF_MIG: BioMAP Diversity Plus: hDFCGF Assay for Monokine induced gamma interferon (MIG) Biomarker Activity (AID 2283063); details: primary human foreskin fibroblasts; actives raise or lower the signal
Method in brief: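 ELISA read-out of MIG from primary human dermal fibroblasts 24 h post-dosing. Gain or loss of signal fitted bidirectionally, DMSO as baseline.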

[2] = read-out: Matrix Metallopeptidase 1 (MMP1), MMP1 (gene 4312); assay: BSK_hDFCGF_MMP1: BioMAP Diversity Plus: hDFCGF Assay for Matrix Metallopeptidase 1 (MMP1) Biomarker Activity (AID 2283064); details: primary human foreskin fibroblasts; actives raise or lower the signal
Method in brief: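 ELISA read-out of MMP1 from human foreskin fibroblasts (primary skin cells), 24 h post-dose. Gain or loss of signal was fitted bidirectionally versus DMSO negative control; cytotoxicity was checked by SRB in parallel cultures.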

[3] = read-out: Vascular cell adhesion molecule 1 (VCAM1), VCAM1 (gene 7412); assay: BSK_hDFCGF_VCAM1: BioMAP Diversity Plus: hDFCGF Assay for Vascular cell adhesion molecule 1 (VCAM1) Biomarker Activity (AID 2283065); details: primary human foreskin fibroblasts; actives raise or lower the signal;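 as to AC50: VCAM-1 protein level quantified by ELISA after 24 h chemical exposure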
Method in brief: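 Primary human foreskin fibroblasts (hDFCGF system) were dosed with chemical and VCAM-1 was measured by ELISA 24 h later. Bidirectional curve fitting used DMSO as negative control and activity baseline.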

[4] = read-out: Plasminogen activator inhibitor-1 (PAI1), SERPINE1 (gene 5054); assay: BSK_hDFCGF_PAI1: BioMAP Diversity Plus: hDFCGF Assay for Plasminogen activator inhibitor-1 (PAI1) Biomarker Activity (AID 2283066); details: primary human foreskin fibroblasts; actives raise or lower the signal
Method in brief: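 PAI-1 levels in human dermal foreskin fibroblasts were quantified by ELISA 24 h after dosing, with gain or loss analysed against DMSO. Overt cytotoxicity was checked by sulforhodamine B total-protein staining in parallel cultures.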

[5] = read-out: Intercellular Adhesion Molecule 1 (ICAM1), ICAM1 (gene 3383); assay: BSK_KF3CT_ICAM1: BioMAP Diversity Plus: KF3CT Assay for Intercellular Adhesion Molecule 1 (ICAM1) Biomarker Activity (AID 2283067); details: primary human keratinocytes with fibroblasts; actives raise or lower the signal
Method in brief: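 Human keratinocyte plus foreskin fibroblast primary co-culture was exposed to chemical for 24 h. ICAM-1 was then quantified by ELISA, and the data were fit bidirectionally against DMSO as the negative control and baseline.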

[6] = read-out: Interferon-gamma inducible Protein 10 (IP10), CXCL10 (gene 3627); assay: BSK_KF3CT_IP10: BioMAP Diversity Plus: KF3CT Assay for Interferon-gamma inducible Protein 10 (IP10) Biomarker Activity (AID 2283068); details: primary human keratinocytes with fibroblasts; actives raise or lower the signal
Method in brief: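 KF3CT co-culture (keratinocytes + foreskin fibroblasts), 24 h compound, IP-10 by ELISA; bidirectional fit vs DMSO baseline.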

[7] = BSK_KF3CT_SRB: Viability Assessment in the BioMAP Diversity Plus: KF3CT Assay (AID 2283069); details: primary human keratinocytes with fibroblasts;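 also: read 24 h after compound addition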
Method in brief: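 SRB read-out at 560 nm (0.1% stain, TCA-fixed cells) gauges overt cytotoxicity in a human skin keratinocyte–fibroblast co-culture 24 h post-dosing. Signal change was fitted bidirectionally relative to DMSO control.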

[8] = read-out: C-C motif chemokine 2 (Homo sapiens) (UniProt P13500); assay: BSK_KF3CT_MCP1: BioMAP Diversity Plus: KF3CT Assay for Monocyte Chemoattractant Protein 1 (MCP1/CCL2) Biomarker Activity (AID 2283073); details: primary human keratinocytes with fibroblasts; actives raise or lower the signal
Method in brief: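 Human keratinocyte plus foreskin fibroblast primary co-culture exposed to chemical for 24 h. MCP-1 levels measured by ELISA. Bidirectional curve fitting relative to DMSO negative control as baseline.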

[9] = read-out: Matrix Metallopeptidase 9 (MMP9), MMP9 (gene 4318); assay: BSK_KF3CT_MMP9: BioMAP Diversity Plus: KF3CT Assay for Matrix Metallopeptidase 9 (MMP9) Biomarker Activity (AID 2283074); details: primary human keratinocytes with fibroblasts; actives raise or lower the signal;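 as to AC50: MMP9 protein level quantified by ELISA in the co-culture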
Method in brief: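 ELISA read-out of MMP-9 at 24 h post-dosing in a co-culture of human skin keratinocytes and foreskin fibroblasts. Gain or loss of signal was fitted in both directions against DMSO.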

[10] = read-out: urokinase plasminogen activator (uPA), PLAU (gene 5328); assay: BSK_KF3CT_uPA: BioMAP Diversity Plus: KF3CT Assay for urokinase plasminogen activator (uPA) Biomarker Activity (AID 2283075); details: primary human keratinocytes with fibroblasts; actives raise or lower the signal
Method in brief: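 Skin co-culture (keratinocytes + foreskin fibroblasts), human primary; 24 h post-dose; uPA by ELISA; gain/loss fit vs DMSO baseline.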

CD40, CD40 (gene 958) = assay: BSK_LPS_CD40: BioMAP Diversity Plus: LPS Assay for CD40 Biomarker Activity (AID 2283076); details: primary human HUVEC with PBMC; actives raise or lower the signal
Method in brief: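 Primary human umbilical vein endothelial cells co-cultured with peripheral blood mononuclear cells, LPS-stimulated, were dosed with chemical and read 24 h later. CD40 levels were measured by ELISA and fitted bidirectionally against DMSO as negative control and baseline.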

[11] = read-out: E-selectin (Homo sapiens) (UniProt P16581); assay: BSK_LPS_Eselectin: BioMAP Diversity Plus: LPS Assay for Eselectin Biomarker Activity (AID 2283077); details: primary human HUVEC with PBMC; actives raise or lower the signal
Method in brief: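 Human umbilical vein endothelial cells co-cultured with peripheral blood mononuclear cells under LPS stimulation; E-selectin measured by ELISA 24 h after chemical dosing. Activity fitted bidirectionally against DMSO as negative control and baseline.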

[12] = read-out: Interleukin-8 (IL8), CXCL8 (gene 3576); assay: BSK_LPS_IL8: BioMAP Diversity Plus: LPS Assay for Interleukin-8 (IL8) Biomarker Activity (AID 2283078); details: primary human HUVEC with PBMC; actives raise or lower the signal
Method in brief: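 Human umbilical vein endothelial cells co-cultured with PBMC were stimulated with LPS; IL-8 levels were measured by ELISA 24 h after chemical dosing. Activity was fitted bidirectionally against DMSO as negative control and baseline.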

[13] = BSK_LPS_SRB: Viability Assessment in the BioMAP Diversity Plus: LPS Assay (AID 2283079); details: primary human HUVEC with PBMC;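 also: total protein by sulforhodamine B absorbance as a cytotoxicity measure; measured one day after compound addition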
Method in brief: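 Human umbilical vein endothelial cells co-cultured with PBMC (LPS system) were dosed for 24 h. Total protein was stained with 0.1% sulforhodamine B after 10% TCA fixation, read at 560 nm, and fitted bidirectionally against DMSO baseline.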

[14] = read-out: Interleukin-1 alpha (IL1a), IL1A (gene 3552); assay: BSK_LPS_IL1a: BioMAP Diversity Plus: LPS Assay for Interleukin-1 alpha (IL1a) Biomarker Activity (AID 2283080); details: primary human HUVEC with PBMC; actives raise or lower the signal
Method in brief: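 Human umbilical vein endothelial cells co-cultured with peripheral blood mononuclear cells were LPS-stimulated and exposed to test chemicals for 24 h. IL-1 alpha was quantified by ELISA, with bidirectional curve fitting against DMSO as the negative control and baseline.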

[15] = read-out: Monocyte Chemoattractant Protein-1 (MCP1), CCL2 (gene 6347); assay: BSK_LPS_MCP1: BioMAP Diversity Plus: LPS Assay for Monocyte Chemoattractant Protein-1 (MCP1) Biomarker Activity (AID 2283081); details: primary human HUVEC with PBMC; actives raise or lower the signal;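 as to AC50: co-culture stimulated with LPS; secreted MCP-1 protein quantified by ELISA in culture supernatant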
Method in brief: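 HUVEC plus PBMC co-culture (human primary cells, LPS system) exposed to test chemical for 24 h; MCP-1 measured by ELISA. Bidirectional curve fitting against DMSO baseline; parallel SRB total-protein staining flags overt cytotoxicity.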

[16] = BSK_LPS_PGE2: BioMAP Diversity Plus: LPS Assay for Prostaglandin E2 (PGE2) Biomarker Activity (AID 2283082); details: primary human HUVEC with PBMC; actives raise or lower the signal;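 as to AC50: secreted prostaglandin E2 measured by ELISA in LPS-stimulated co-culture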
Method in brief: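 PGE2 release measured by ELISA in an LPS-activated co-culture of human umbilical vein endothelial cells and peripheral blood mononuclear cells, read at 24 h post-dosing. DMSO served as baseline for bidirectional curve fitting.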

[17] = read-out: Transforming growth factor beta 1 (TGFb1), TGFB1 (gene 7040); assay: BSK_KF3CT_TGFb1: BioMAP Diversity Plus: KF3CT Assay for Transforming growth factor beta 1 (TGFb1) Biomarker Activity (AID 2283072); details: primary human keratinocytes with fibroblasts; actives raise or lower the signal
Method in brief: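 ELISA quantifies TGF-b1 at 24 h post-dose in a primary human skin co-culture of keratinocytes and fibroblasts, with gain or loss judged against DMSO. Parallel SRB total-protein staining flags overt cytotoxicity.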

[18] = read-out: Interleukin-1 alpha (IL1a), IL1A (gene 3552); assay: BSK_KF3CT_IL1a: BioMAP Diversity Plus: KF3CT Assay for Interleukin-1 alpha (IL1a) Biomarker Activity (AID 2283070); details: primary human keratinocytes with fibroblasts; actives raise or lower the signal
Method in brief: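 Primary skin co-culture (keratinocytes, foreskin fibroblasts), 24 h exposure; ELISA for IL-1a; bidirectional curve fit vs DMSO.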

[19] = read-out: TIMP metallopeptidase inhibitor 2 (TIMP2), TIMP2 (gene 7077); assay: BSK_KF3CT_TIMP2: BioMAP Diversity Plus: KF3CT Assay for TIMP metallopeptidase inhibitor 2 (TIMP2) Biomarker Activity (AID 2283071); details: primary human keratinocytes with fibroblasts; actives raise or lower the signal
Method in brief: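 TIMP-2 measured by ELISA at 24 h in human keratinocyte/fibroblast primary co-cultures exposed to chemicals. Both increases and decreases were fitted against DMSO. Parallel cultures were stained with SRB for total protein as an overt-cytotoxicity check.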

Measured: AC50

Sequence of E-selectin (Homo sapiens) (P16581 whole entry, looked up): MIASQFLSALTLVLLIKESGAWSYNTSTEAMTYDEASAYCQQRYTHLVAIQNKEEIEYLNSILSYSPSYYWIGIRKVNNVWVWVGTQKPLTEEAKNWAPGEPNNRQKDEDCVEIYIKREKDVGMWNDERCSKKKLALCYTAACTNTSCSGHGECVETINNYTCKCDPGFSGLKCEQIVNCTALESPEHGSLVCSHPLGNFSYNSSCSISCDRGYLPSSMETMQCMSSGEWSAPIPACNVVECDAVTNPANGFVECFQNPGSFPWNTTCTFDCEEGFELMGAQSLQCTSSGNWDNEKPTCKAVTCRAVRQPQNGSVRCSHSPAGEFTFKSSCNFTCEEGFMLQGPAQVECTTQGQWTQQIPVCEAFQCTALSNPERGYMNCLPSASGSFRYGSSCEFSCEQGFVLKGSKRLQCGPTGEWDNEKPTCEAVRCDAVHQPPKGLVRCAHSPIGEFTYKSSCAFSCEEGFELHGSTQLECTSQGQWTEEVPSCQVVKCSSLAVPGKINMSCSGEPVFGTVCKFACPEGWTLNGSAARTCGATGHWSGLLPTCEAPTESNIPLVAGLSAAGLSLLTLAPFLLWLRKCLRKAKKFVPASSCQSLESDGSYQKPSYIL

Nc1ccc(N)cc1
not listed: [17] | [18] | [19]
inactive: all other assays above

O=C1C=CC(=O)c2ccccc21
active: [1] 1.68 µM | [2] 1.98 µM | [3] 1.2 µM | [4] 1.53 µM | [5] 2.71 µM | [6] 2.81 µM | [17] 1.81 µM | [8] 3.45 µM | [9] 5.16 µM | [10] 2.86 µM | CD40, CD40 (gene 958) 1.37 µM | [11] 1.44 µM | [12] 1.37 µM | [13] 5.33 µM | [14] 1.07 µM | [15] 2.7 µM
inactive: [7] | [16]

CC(C)(C)c1cc([N+](=O)[O-])cc(C(C)(C)C)c1O
active: [19] 20 µM | [8] 30.7 µM | [9] 11.3 µM | CD40, CD40 (gene 958) 0.492 µM | [11] 0.345 µM | [13] 0.683 µM
not listed: [6] | [17]
inactive: all other assays above

CCOC(=O)CCN(SN(C)C(=O)Oc1cccc2c1OC(C)(C)C2)C(C)C
active: [1] 29.9 µM | [3] 29.7 µM | [4] 28.7 µM
not listed: [17] | [19]
inactive: all other assays above

OC(Cc1ccccc1Cl)(Cn1[nH]cnc1=S)C1(Cl)CC1 (stereo not drawn)
active: [1] 33.3 µM | [3] 17.8 µM | [19] 11.1 µM | [17] 16.9 µM | CD40, CD40 (gene 958) 20 µM | [15] 24.6 µM | [16] 11.1 µM
not listed: [18]
inactive: all other assays above

N#Cc1cccnc1
not listed: [18] | [19]
inactive: all other assays above

From PubChem BioAssay (EPA / NIEHS)
